# Measured values reported in PubChem BioAssay AID1987 (The Scripps Research Institute Molecular Screening Center, 2009).
# Among all 320,000 compounds or so, about 560 (0.17%) were called active. This excerpt belongs to a sample that is enriched for actives. A number with no mark means an inactive call.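 The calls were made as follows: active = inhibition above the campaign's mean inhibition across all tested compounds plus 3 SD (cut at about 9.5% in these data); inactive = the rest.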
# Target: Serine/threonine-protein phosphatase 5 (Homo sapiens) (UniProt P53041)
# Sequence (P53041 whole entry, looked up): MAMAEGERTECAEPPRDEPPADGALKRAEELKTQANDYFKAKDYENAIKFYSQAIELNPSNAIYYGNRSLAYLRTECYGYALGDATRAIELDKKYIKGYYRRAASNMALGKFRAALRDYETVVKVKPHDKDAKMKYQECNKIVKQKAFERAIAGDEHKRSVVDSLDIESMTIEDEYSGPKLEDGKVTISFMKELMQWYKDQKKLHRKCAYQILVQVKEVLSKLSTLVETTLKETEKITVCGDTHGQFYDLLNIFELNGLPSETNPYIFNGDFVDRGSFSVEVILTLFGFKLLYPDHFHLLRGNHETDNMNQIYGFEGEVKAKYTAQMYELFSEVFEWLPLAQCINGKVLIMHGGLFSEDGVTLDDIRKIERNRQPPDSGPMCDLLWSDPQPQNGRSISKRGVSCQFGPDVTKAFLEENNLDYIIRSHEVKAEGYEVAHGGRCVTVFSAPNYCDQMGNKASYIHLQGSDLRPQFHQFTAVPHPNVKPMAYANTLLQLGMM
# Experiment: PP5 phosphatase inhibitors, primary screen, biochemical, fluorescence (AID 1987);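 also: 0% = DMSO only and 100% = 100 µM cantharidin control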
# Settings: purified PP5c, OMFP substrate fluorescence; at 6.7 µM; stronger effect = higher value
row,Structure (SMILES),inhibition
1,Cc1nnc(SCc2nc3ccccc3nc2C)s1,12.1% (active)
2,O=C1C(C=NCC2CCCO2)=C(O)c2ccccc21 (stereo not given),2.92%
3,CNc1nc(-c2ccccc2)cc(-c2ccccc2)n1,3.18%
4,COC(=O)c1ccccc1NC(=O)CSc1n[nH]c(-c2ccncc2)n1,2.98%
5,CC(C)OC(=O)c1c(NC(=O)c2ccco2)sc2c1CCCC2,1.48%
6,CCC(C(=O)NCCC(C)C)N(Cc1ccccc1Cl)C(=O)c1snc(C(N)=O)c1N (stereo not given),-2.16%
7,CC(C)(C)C(=O)NNC(=O)c1ccc(Oc2cc(Cl)cc(Cl)c2)o1,-2.8%
8,Nc1ccc(C(=O)Nc2ccccc2N)cc1,-0.77%
9,CCOC(=O)Nc1ccc2c(c1)N(C(=O)CN1CCN3CCCC3C1)c1ccccc1CC2 (stereo not given),10.7% (active)
10,CCCCCC1CCC(c2nnc(SCC(C)=O)o2)CC1 (stereo not given),2.41%
11,O=C(NCc1ccccc1)C1=C[C@@H](c2ccc(C(F)(F)F)cc2)C[C@@H](OCc2ccc(CO)cc2)O1,7.35%
12,Nc1nnc(SCC(=O)NCC(=O)Nc2ccc(F)c(F)c2F)s1,-0.64%
13,Cc1ccc(Nc2nc(N)nc(CSc3nnc(C)s3)n2)cc1,3.84%
14,CC1(C)O[C@@H]2[C@H](O1)[C@@H](COS(=O)(=O)O)O[C@H]2n1cnc2c(=O)[nH]cnc21,0.9%
15,Cc1cccc(CCNC(=O)Cn2ncc3c([nH]c4ccc(C)cc43)c2=O)c1,-2.46%
16,CC(C)Cn1cnc2c1c(=O)n(CC(=O)NN)c(=O)n2Cc1ccccc1,1.33%
17,CCn1ccnc1CNC(=O)CC1C(=O)NCCN1CCCc1ccccc1 (stereo not given),0.82%
18,O=C(O)c1ccc(-n2cccc2)cc1O,1.23%
19,COc1ccc(NC(=O)COC(=O)CNC(=O)C2CCCCC2)cc1,-1.03%
20,CCOC(=O)Nc1ccc2c(c1)N(C(=O)CCN1CCN(CCO)CC1)c1ccccc1CC2,2.46%
21,O=[N+]([O-])c1cc([N+](=O)[O-])c2cccnc2c1O,2%
22,CCc1c(O)nc(SCC(=O)Nc2ccccc2)n(C(C)CC)c1=O (stereo not given),4.45%
23,Cc1cccc(S(=O)(=O)N2CN(CC3CCCO3)c3nc4ccccc4nc32)c1 (stereo not given),3.91%

row,Structure (SMILES),inhibition
1,COc1ccc(NC(=O)CNC(=O)Cc2ccccc2)cc1OC,-2.46%
2,COc1cccc(NC(=S)C(C#N)=C2N(C)c3ccccc3N2C)c1,3.32%
3,Cc1nnc(SCC(=O)Nc2ncc3c(n2)CC(C)(C)CC3=O)s1,2.93%
4,CN(C)c1nc(N)nc(CSc2ccccn2)n1,1.71%
5,O=C1[C@H]2[C@@H](c3ccc(F)cc3)N3C(=O)N(c4ccc(C(F)(F)F)cc4)C(=O)[C@@]3(Cc3ccccc3)[C@H]2C(=O)N1C1CCCCC1,5.23%
6,Cc1nc(NC(CC(C)C)C(=O)O)c2nc(C)oc2n1 (stereo not given),11.7% (active)
7,Nc1nc(Sc2ncccc2[N+](=O)[O-])n[nH]1,1.94%
8,Cn1c(N)c(C(=O)COC(=O)COc2ccc(Cl)cc2)c(=O)n(C)c1=O,1%
9,O=C(COc1ccccc1)Nc1ccc(F)cc1,0.71%
10,CCNC(=O)c1sccc1-n1cccc1,0.46%
11,Cc1cc(N2CCCC2=O)cc(C)c1S(N)(=O)=O,0.58%
12,COc1ccc(NC(=S)SC)cc1OC,3.15%
13,CN1CCN(C(=O)Cn2c(C(F)(F)F)nc3ccccc32)CC1,0.08%
14,COc1ccccc1NS(=O)(=O)c1ccc(C)c(C(=O)NCC(c2ccco2)N(C)C)c1 (stereo not given),-1.06%
15,Cc1ccc(CCN2CC(C(=O)O)CC2=O)cc1 (stereo not given),5.13%
16,COc1ccc(S(=O)(=O)N2CCOCC2)cc1NC(=O)CC1CC2CCC1C2 (stereo not given),-2.65%
17,COc1ccc(S(=O)(=O)NNC(=O)Nc2ccc(C)cc2)c(OC)c1,0.5%
18,COc1ccc(NC(=O)C2C3CCC(O3)C2C(=O)O)cc1OC (stereo not given),76.2% (active)
19,COc1ccc(OC)c(C(=O)c2coc3ccc(OC)cc23)c1,3.44%
20,N#C/C=C\Oc1ccc(Cl)cc1N,-0.64%
21,COc1ccc(C(=O)NCc2ccc(C)cc2)cc1S(=O)(=O)N1CCCC1,-1.31%
22,C=C(C)CNc1cc(S(=O)(=O)N2CCOCC2)ccc1Oc1ccccc1,4.3%
23,Cc1ccc(CN2CCN(Cc3cccc(C)n3)CC2CCO)cc1 (stereo not given),0.2%

row,Structure (SMILES),inhibition
1,CCOC(=O)c1c(NC(=O)C2CCN(S(=O)(=O)c3ccc(Cl)cc3)CC2)sc2c1CCCC2,0.34%
2,C[C@@]12C(=O)N(c3cccc(Br)c3)C(=O)N1[C@H](c1ccc(Cl)cc1)[C@@H]1C(=O)N(C3CCCCC3)C(=O)[C@@H]12,9.7% (active)
3,CN(C)c1nc(N)nc(CSc2nnnn2-c2cccc3ccccc23)n1,11.6% (active)
4,CSCc1ccc(C(=O)Nc2cc(C)cc(C)c2)cc1,-1.23%
5,COc1ccc(-c2cc(=O)oc3cc(OC(C)C(=O)Nc4ccc(CN5CCOCC5)cc4)ccc23)cc1 (stereo not given),4.28%
6,COc1ccc(OC)c(C(=O)c2ccc(C(=O)O)cc2)c1,10.3% (active)
7,N#Cc1c(N2CCCCC2)nc(N)c2c(N)nc(SCC(=O)O)cc12,12.7% (active)
8,N#Cc1ccc(CN2CCN(CC(=O)Nc3ccccc3C(=O)NC3CC3)CC2)cc1,-0.41%
9,C/C(N)=C(/C#N)C(=O)COC(=O)c1cc(-c2ccc(C)cc2)nc2ccccc12,3.74%
10,CN(c1ccc(OCC(=O)O)cc1)S(=O)(=O)c1ccc2ccccc2c1,1%
11,O=C(CSc1n[nH]c(=O)n1-c1ccccc1)Nc1ccccc1C(F)(F)F,1.79%
12,C=CCOc1ccc(/C=C/C(=O)OCC(=O)NCC2CCCO2)cc1 (stereo not given),-0.48%
13,O=[N+]([O-])c1cccc2ncccc12,10.4% (active)
14,CC(C)(C)n1nc2c(c1NC(=O)c1ccc(S(=O)(=O)N3CCCC3)cc1)CS(=O)C2 (stereo not given),-2.2%
15,CCOC(=O)Nc1ccc2c(c1)N(C(=O)CCCl)c1ccccc1[S@]2=O,-0.16%
16,Cc1ccccc1C(=O)NCC(c1ccco1)N1CCc2ccccc21 (stereo not given),-0.08%
17,COc1cccc(NC(=O)Nc2nnc(N3CCCCC3C)s2)c1 (stereo not given),3.58%
18,O=C(O)c1cc(S(=O)(=O)Nc2ccc3cn[nH]c3c2)ccc1Br,4.94%
19,FC(F)(F)c1ccc2nnc(-c3c(Cl)cccc3Cl)n2c1,-1.13%
20,O=C(NN1C(=O)C2C3C=CC(O3)C2C1=O)c1ccncc1 (stereo not given),-0.72%
21,O=c1ccc2c(-c3ccccc3S(=O)(=O)O)c3ccc(O)c(O)c3oc-2c1O,9.92% (active)
22,N#CCc1c(C#N)c(N)nc(N2CCCC2)c1C#N,2.12%
23,CCC(C(=O)Nc1ncccn1)(C(F)(F)F)C(F)(F)F,-2.46%

row,Structure (SMILES),inhibition
1,O=C(O)c1ccc(S(=O)(=O)N2CCC(Cc3ccccc3)CC2)cc1,-3.11%
2,C[C@H]1[C@H]2c3nc4ccccc4n3C[C@H]1ON2C1CCCCC1,-1.65%
3,CC(C)c1ccc(/C=C/C(=O)NCCCN2CCOCC2)cc1,0.61%
4,CC1(OC(=O)C2CCCC2)C(=O)C=C2C=C(c3ccc(C#N)cc3)OC=C2C1=O (stereo not given),-1.54%
5,Cc1cc(Cl)ccc1OCCCC(=O)NCc1ccccn1,1.77%
6,COc1ccc(N(CC(=O)NC2CCCC2)C(=O)CS(=O)CC(=O)Nc2ccc3c(c2)OCO3)cc1 (stereo not given),0.8%
7,CCN(CC)C(=O)CSc1nnc(CNc2ccc(F)cc2)n1Cc1ccco1,3.87%
8,COC(=O)c1cc(NC(=O)C2C3C=CC(C3)C2C(=O)O)cc(C(=O)OC)c1 (stereo not given),1.39%
9,Cc1c(C)c2c(OCC(=O)N[C@@H](C(=O)O)c3ccccc3)cc3c(c2oc1=O)CCC(C)(C)O3,2.43%
10,COc1cccc(CNC(=O)CCC2CCCN(C(=O)c3cc(C)[nH]n3)C2)c1 (stereo not given),-3.1%
11,CC(C)(C)S(=O)(=O)c1ccccc1-c1noc(-c2ccccc2)c1C(N)=O,-0.76%
12,N#Cc1c(-c2ccccc2)c(-c2ccccc2)n[nH]c1=O,-1.11%
13,COc1ccc(OC)c(C(=O)c2ccc(Cl)cc2)c1,1.9%
14,COCCN1C=C2C(=O)C(C)(OC(=O)C3CCCC3)C(=O)C=C2C=C1c1ccsc1 (stereo not given),11.1% (active)
15,CC(=O)N1CCOc2ccc(S(=O)(=O)N3CCC(C(=O)Nc4ccccc4F)CC3)cc21,-2.25%
16,CCOC(=O)C1=C(CC)OC(N)=C(C#N)C1c1ccc(F)cc1F (stereo not given),-1.28%
17,CN(C(=O)CN1C(=O)/C(=C/c2ccc(Cl)cc2)SC1=S)C1CCS(=O)(=O)C1 (stereo not given),2.22%
18,O=C(NCc1cccc(Cl)c1)C1=CC=CN2CCS(=O)(=O)N=C12,0.61%
19,O=C(NCCCN1CCCCCC1)C1CC(=O)N(C2CCCC2)C1 (stereo not given),0.05%
20,CN(c1ccccc1)S(=O)(=O)c1ccc(NC(=O)COc2ccccc2)cc1,10.2% (active)
21,Cc1ccc(C2=NN(C(=O)COc3ncnc4ccccc34)C(c3ccco3)C2)cc1 (stereo not given),-1.05%
